Test results from the supplement of paper PMC13380429.

Columns and labels:
[1] = tested on: Vero E6 infected with SARS-CoV-2; experiment: morphology score (similarity to uninfected cells); higher = more like uninfected cells; conditions: 24 h
[2] = tested on: Vero E6 infected with SARS-CoV-2; experiment: SARS-CoV-2 infection rate relative to infected DMSO; higher = more infection, active = 60 or less; conditions: 24 h

SMILES | morphology score [1] | SARS-CoV-2 infection rate [2]
CCCCc1ccc(C(N)=O)nc1 [bupicomide] (10 µM) | -0.191 | 102% (inactive)
CCCCCCCCCCCCCC(=O)OC(C)C [isopropyl-myristate] (10 µM) | 0.235 | 95.5% (inactive)
Cc1ccccc1-c1cc(N2CCN(C)CC2)ncc1N(C)C(=O)C(C)(C)c1cc(C(F)(F)F)cc(C(F)(F)F)c1 [netupitant] (10 µM) | 0.112 | 94% (inactive)
Cc1ccc(-c2ncn(-c3ccc(Nc4nccc(-c5cccc(N6CCOCC6)c5)n4)cc3)n2)cn1 (10 µM) | -0.292 | 102% (inactive)
Cc1cccc(C)c1OCC(C)N (centres undefined) [mexiletine] (10 µM) | -0.0725 | 112% (inactive)
Nc1c(S(=O)(=O)O)cc(Nc2cccc3ccccc23)c2c1C(=O)c1ccccc1C2=O (10 µM) | 0.145 | 112% (inactive)
CCN1C(=O)CNc2ncc(-c3ccc(-c4nc[nH]n4)nc3C)nc21 (10 µM) | -0.0465 | 96.5% (inactive)
O=C(O[C@H]1C[C@H]2CC[C@@H](C1)[N+]21CCCC1)C(O)(c1ccccc1)c1ccccc1 [trospium] (10 µM) | 0.0583 | 102% (inactive)
CCSc1ccc2c(c1)N(CCCN1CCN(C)CC1)c1ccccc1S2 [thiethylperazine] (10 µM) | 0.722 | 29.5% (active)
CCN(CC)Cc1nccn1-c1ccc([N+](=O)[O-])cc1C(=O)c1ccccc1Cl [nizofenone] (10 µM) | 0.148 | 98% (inactive)
CC(C)[C@H](CO)Nc1nc(Nc2cccc(Cl)c2)c2ncn(C(C)C)c2n1 [purvalanol-A] (0.833333 µM) | -0.028 | 109% (inactive)
Clc1cccc(/C=N/N=C/c2cccc(Cl)c2)c1 [3,3'-dichlorobenzaldazine] (10 µM) | 0.288 | 99% (inactive)
CC(=O)O[C@]1(C(C)=O)CC[C@H]2[C@@H]3C=C(Cl)C4=CC(=O)CC[C@]4(C)[C@H]3CC[C@@]21C [chlormadinone-acetate] (10 µM) | 0.106 | 106% (inactive)
COc1cc(N2CCC(N)CC2)ccc1Nc1ncc(Cl)c(-c2c[nH]c3ccccc23)n1 (0.833333 µM) | 0.205 | 102% (inactive)
C[S+]([O-])c1ccc(-c2nc(-c3ccc(F)cc3)c(-c3ccncc3)[nH]2)cc1 (centres undefined) (10 µM) | 0.0867 | 95% (inactive)
Cc1cc(-c2ccccc2)nnc1NCCN1CCOCC1 [minaprine] (10 µM) | 0.145 | 103% (inactive)
N#CCC(=O)NN [cyacetacide] (10 µM) | 0.167 | 102% (inactive)
Nc1ncnc2c1c(-c1cnc3[nH]ccc3c1)nn2C1CCCC1 (10 µM) | -0.0498 | 114% (inactive)
O=C(O)COC(=O)Cc1ccccc1Nc1c(Cl)cccc1Cl [aceclofenac] (10 µM) | -0.0479 | 110% (inactive)
CN(C)NC(=O)CCC(=O)O [daminozide] (10 µM) | 0.0765 | 95% (inactive)
COc1cccc(CCc2ccccc2OCC(CN(C)C)OC(=O)CCC(=O)O)c1 (centres undefined) [sarpogrelate] (10 µM) | 0.198 | 100% (inactive)

SMILES | morphology score [1] | SARS-CoV-2 infection rate [2]
N#CC(=C(/N)Sc1ccccc1N)/C(C#N)=C(/N)Sc1ccccc1N (10 µM) | -0.197 | 113% (inactive)
O=c1[nH]c(=O)c2ccccc2o1 [carsalam] (10 µM) | 0.265 | 85% (inactive)
C[C@@H]1C[C@H]2[C@@H]3CCC4=CC(=O)C=C[C@]4(C)[C@@]3(F)[C@@H](O)C[C@]2(C)[C@H]1C(=O)CO [desoximetasone] (10 µM) | 0.067 | 91% (inactive)
C#Cc1cnc2nc(O)n(C(CC)CC)c2n1 [tirasemtiv] (10 µM) | -0.109 | 104% (inactive)
CN1[C@@H]2CC[C@H]1C[C@@H](OC(c1ccc(F)cc1)c1ccc(F)cc1)C2 [3-alpha-bis-(4-fluorophenyl)-methoxytropane] (10 µM) | 0.266 | 73% (inactive)
O=C(Nc1cc(Cl)cc(Cl)c1O)c1c(O)c(Cl)cc(Cl)c1Cl [oxyclozanide] (10 µM) | 0.0306 | 113% (inactive)
Cc1onc(O)c1C[C@@H](N)C(=O)O (racemic) (10 µM) | 0.0374 | 104% (inactive)
C[C@H]1CCC/C=C/[C@@H]2C[C@H](O)C[C@H]2[C@H](O)/C=C/C(=O)O1 [brefeldin-A] (0.833333 µM) | 0.0397 | 107% (inactive)
COc1ccc(S(=O)(=O)Nc2cccnc2Nc2ccc(O)cc2)cc1 (10 µM) | -0.213 | 106% (inactive)
COc1ccnc(C[S+]([O-])c2nc3cc(OC(F)F)ccc3[nH]2)c1OC (centres undefined) [pantoprazole] (10 µM) | -0.142 | 104% (inactive)
COc1cc2c(cc1OC)-c1cc3ccc(OC)c(OC)c3c[n+]1CC2 [palmatine-chloride] (10 µM) | 0.189 | 92% (inactive)
CC(=O)Oc1cc2c(s1)CCN(C(C(=O)C1CC1)c1ccccc1F)C2 (centres undefined) [prasugrel] (10 µM) | 0.0783 | 108% (inactive)
CNC[C@H](O)[C@@H](O)[C@H](O)[C@H](O)CO [meglumine] (10 µM) | -0.00131 | 104% (inactive)
CCCC(CCC)C(=O)Nc1ccn([C@@H]2O[C@H](CO)[C@@H](O)C2(F)F)c(=O)n1 (0.833333 µM) | 0.0484 | 100% (inactive)
N#CC(c1ccccc1)(c1ccccc1)c1ccccc1Cl (10 µM) | 0.164 | 89% (inactive)
Cc1cc(I)ccc1Nc1c(C(=O)NOCC2CC2)cc(F)c(F)c1F (10 µM) | 0.0652 | 113% (inactive)
CC(C)Cc1ccc(C(C)C(=O)NO)cc1 (centres undefined) [ibuproxam] (10 µM) | 0.234 | 93.5% (inactive)
O=C(O)COc1cccc(CN(Cc2ccc(-n3cccn3)cc2)S(=O)(=O)c2cccnc2)c1 [taprenepag] (10 µM) | -0.0257 | 100% (inactive)
Cc1cc(C)cc(C(=O)NOCCCCCC(=O)NO)c1 (10 µM) | -0.485 | 124% (inactive)
C/C(=C\c1csc(C)n1)[C@@H]1C[C@@H]2O[C@]2(C)CCC[C@H](C)[C@H](O)[C@@H](C)C(=O)C(C)(C)[C@@H](O)CC(=O)N1 [ixabepilone] (10 µM) | -0.0812 | 108% (inactive)
COC(=O)[C@@H]1[C@H]2C[C@H]3c4[nH]c5ccccc5c4CCN3C[C@@H]2CC[C@@H]1O [yohimbine] (10 µM) | 0.0665 | 109% (inactive)

SMILES | morphology score [1] | SARS-CoV-2 infection rate [2]
CCOC(=O)N[C@@H]1CC[C@@H]2[C@@H](C1)C[C@H]1C(=O)O[C@H](C)[C@H]1[C@H]2/C=C/c1ccc(-c2cccc(F)c2)cn1 [vorapaxar] (10 µM) | 0.209 | 106% (inactive)
COc1ccc(Cl)cc1[C@]1(F)C(=O)Nc2cc(C(F)(F)F)ccc21 [flindokalner] (10 µM) | 0.165 | 99.5% (inactive)
CC(=O)[C@H]1CC[C@H]2[C@@H]3CC=C4C[C@@H](O)CC[C@]4(C)[C@H]3CC[C@]12C [pregnenolone] (10 µM) | -0.283 | 112% (inactive)
NCCNc1ccc(NCCN)c2c1C(=O)c1ccncc1C2=O [pixantrone] (10 µM) | 0.328 | 71% (inactive)
COC(=O)N1CC[C@@H]2[C@H]1CCC[C@@]2(O)C#Cc1cccc(C)c1 [mavoglurant] (10 µM) | -0.125 | 112% (inactive)
CC(C)OC(=O)[C@H](C)N[P@](=O)(CO[C@H](C)Cn1cnc2c(N)ncnc21)Oc1ccccc1 [tenofovir-alafenamide] (10 µM) | -0.0883 | 106% (inactive)
Cc1cc(C)n(-c2cccc([C@H](CC(=O)O)CN3CC[C@@H](CCc4ccc5c(n4)NCCC5)C3)c2)n1 [integrin-antagonist-1] (10 µM) | -0.102 | 111% (inactive)
C[C@@]1(F)[C@H](O)[C@@H](CO)O[C@H]1n1ccc(N)nc1=O (10 µM) | 0.0439 | 104% (inactive)
Cc1csc2c(N[C@@H](C)CN3CCN(S(=O)(=O)c4ccc(Cl)c(Cl)c4)CC3)ncnc12 [LPA2-antagonist-1] (10 µM) | 0.142 | 100% (inactive)
C[C@@H](O)[C@H]1C(=O)N2C(C(=O)O)=C([C@H]3CCCO3)S[C@H]12 [faropenem] (10 µM) | 0.121 | 92.5% (inactive)
O=C1CC[C@@](c2ccccc2)(C2CCN(Cc3ccc(I)cc3)CC2)C(=O)N1 [iododexetimide] (10 µM) | -0.0136 | 100% (inactive)
COc1ccc(N(C)c2nc(C)nc3ccccc23)cc1 [verubulin] (10 µM) | -0.0973 | 95% (inactive)
Cc1cc(NC(=O)C2=C(O)c3ccccc3S(=O)(=O)N2C)no1 [isoxicam] (10 µM) | -0.111 | 108% (inactive)
CC(C)(Oc1ccc(Cl)cc1)C(=O)O [clofibric-acid] (10 µM) | -0.0106 | 98.5% (inactive)
OCc1ccc(CO)o1 [2,5-furandimethanol] (10 µM) | 0.0908 | 112% (inactive)
NC/C(=C/F)CCc1ccc(F)cc1 [mofegiline] (10 µM) | -0.0471 | 115% (inactive)
Cc1ccc(/C(=C\CN2CCCC2)c2cccc(/C=C/C(=O)O)n2)cc1 [acrivastine] (10 µM) | -0.036 | 104% (inactive)
COc1cc2ncnc(Nc3ccc(Cl)cc3F)c2cc1OC (10 µM) | -0.174 | 117% (inactive)
N[C@@H](CS(=O)O)C(=O)O [L-cysteinesulfinic-acid] (10 µM) | -0.0506 | 108% (inactive)
CC(=O)c1cc([N+](=O)[O-])c(Sc2ccc(F)cc2F)s1 (10 µM) | 0.534 | 38.5% (active)
